Growth data for 40 molecules are collected here from PubChem BioAssay (NCI).

This is part of a sample that, as a whole, favours compounds with a hit. Of some 83,000 tested, about 20% had one in any assay.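 Single-dose data. Exposure time 48 hours. Values below 10 considered active.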 Values without a mark were called inactive. Activity calls are given as the source filed them.

This test relates to MDA-MB-468 breast. Description: NCI-60 one-dose screen, 48 h (100 = growth as untreated, 0 = no growth, -100 = all killed). To be noted: 10 µM unless noted.
In the case of `O=C(N/N=C/c1ccc(Cl)cc1)c1[nH]c2ccc(Cl)cc2c1-c1ccccc1`, the growth is 33.7%.
Consider `O=S(=O)(NCCNc1nccc(-c2c(-c3cccc(O)c3)nc3occn23)n1)c1ccc(Br)cc1`, for which the growth is 26.6%.
The figure for `Cc1ccc(-c2nc([P+](c3ccccc3)(c3ccccc3)c3ccccc3)c(S(=O)(=O)c3ccc(C)cc3)o2)cc1` is -21.5% (active).
Turning to `COc1cc(C2CC(=O)Nc3c2c(C)nn3-c2nc3ccccc3[nH]2)cc(OC)c1OC` (stereo not given), the growth is 96.9%.
For `COc1cc(C2CC(c3ccc(Cl)cc3)=NN2C(C)=O)ccc1Oc1nc2c(c(=O)n(C)c(=O)n2C)n1C` (stereo not given) the value was 76.6%.
For the molecule `CC(=O)N1C(=S)NC(=O)C1Cn1c(-c2ccccc2)nc2ccccc21` (stereo not given), the growth is 96.8%.
For `O=C(Nc1ccccc1Cl)Oc1ccc2ccccc2c1` the value was 104%; for `O=C(CSc1nc2ccccc2[nH]1)Nc1ccc(-c2nc3ccccc3s2)c(Cl)c1`, 26.5%.
As to `Cc1ccc(-c2nc(N3CCN(CC(=O)Nc4ccc(Cl)cc4)CC3)c3ccccc3n2)cc1`, the growth was 93.3%.
As for `CN(C)c1ccc2nc3ccc(=N)cc-3sc2c1`, the growth was 38.6%.
For `O=C(/C=C/c1ccccc1Cl)Nc1ncc(Cc2cc(Cl)ccc2Cl)s1` the value was 22.8%.
In the case of `O=C1c2cccc3c(-c4ccc5c(c4)ncn5C4CCCCC4)ccc(c23)C(=O)N1CCO`, the growth is 78.9%.
The figure for `COc1ccc(Cn2cc3c(c2-c2cc(OC)c(OC)c(OC)c2)CCc2c(CN4CCCC4)noc2-3)cc1` is 50.7%; for `CCOC(=O)c1cc2c(n1Cc1cc(OC)cc(OC)c1)-c1oncc1CCC2` it is 22.4%.
Regarding `CN(Cc1cccc(C(F)(F)F)c1)C(=O)[C@@H](CC(=O)N1CCC(N2CCCCC2)CC1)N1C(=O)[C@@H](N2C(=O)OC[C@@H]2c2ccccc2)[C@H]1/C=C/c1ccccc1`, the growth is 60.5%.
The figure for `Cc1cc(=O)oc2cc(OCc3nn4c(Nc5nc6ccccc6s5)c(-c5ccccc5)nc4s3)ccc12` is 89.9%.
For `N#CSCC1CC(O)(c2ccccc2)C(c2ccccc2)C(c2ccc(Cl)cc2)O1` (stereo not given) the value was -58.9% (active); for `CC(=O)c1ccc2c(c1)CCc1ccccc1-2`, 94.9%.
As to `Cn1cc([C@@H]2Nc3ccc4[nH]ncc4c3[C@H]3[C@H]4CCC(C4)[C@H]32)c(C(F)(F)F)n1`, the growth is 53.4%.
For the molecule `COC(=O)C(Br)(C(=O)OC)C(Br)C(Br)C(Br)c1ccccc1` (stereo not given), the growth was 7.49% (active).
The figure for `CC(C)CC1NC(C)(C)CO1` (stereo not given) is 108%; for `C/C=C(/C)C(=O)O[C@@H]1CC(C)(C)CC2C34OC(=O)[C@@]21CC[C@@]3(C)[C@]1(C)CCC2C(C)(C)C(=O)CC[C@]2(C)C1C[C@@H]4O` (stereo not given in full) it is 13.1%; for `CCOC(=O)/C(C)=C\c1ccc(OC)c(OC)c1` it is 103%.
With `FC(F)(F)c1cccc(Nc2ccccc2)c1`, the growth was 92.7%.
In the case of `COc1ccc(C(=O)OC2C(OC3C(O)COC(O[C@H]4C[C@H]5[C@@H]6CC=C7C[C@@H](O)CC[C@]7(C)[C@H]6CC[C@]5(C)[C@H]4[C@H](C)C(=O)CCC(C)C)C3OC(N)=O)OCC(O)C2O)cc1` (stereo not given in full), the growth is -24.5% (active).
The figure for `O=C(/C=C(O)/C=C/c1cccc2[nH]ccc12)/C=C/c1cccc2[nH]ccc12` is 67.8%; for `O=C(/C=C(/C=C/c1coc2ccccc12)OB(F)F)/C=C/c1coc2ccccc12` it is 112%; for `Cn1c(=O)c2[nH]c(C(O)c3ccc(Cl)cc3)nc2n(C)c1=O` (stereo not given) it is 96.7%.
The figure for `O=C(NNc1nc(Cl)nc(N2CCN(C(c3ccccc3)c3ccccc3)CC2)n1)c1ccccc1` is -47.2% (active).
As for `NS(=O)(=O)c1ccc(-n2ncc(NC(=O)Nc3ccc(S(=O)(=O)Nc4nccs4)cc3)c2-c2ccccc2)cc1`, the growth is 102%.
For `Nc1nc(-c2cccc3ccccc23)cc2ccccc12` the value was -4.35% (active); for `O=c1[nH]nnc2cc(Cl)ccc12`, 104%; for `CC(=O)O[C@H]1CC[C@]2(C)[C@H]3CC=C4[C@@H]5CC(C)(C)CC[C@]5(C(=O)NCCNCCN)CC[C@@]4(C)[C@]3(C)CC[C@H]2C1(C)C`, -78.2% (active).
For `NC(=O)c1cccc(-c2cc(C(N)=O)ccc2Cl)c1` the value was 53.4%.
For `C=C1c2c(C)nn(-c3ccc(NC(C)=O)cc3)c2N(C)C23CC1C1(C)c4c(C)nn(-c5ccc(NC(C)=O)cc5)c4N(C)C(C)(CC12)C3` (stereo not given) the value was 14.5%.
Consider `C=C1C(=O)O[C@H]2[C@H]1CC/C(COC(=O)NCc1ccc(Cn3c(=O)sn(CCCCC)c3=O)cc1)=C\CC[C@@]1(C)O[C@@H]21`, for which the growth was 3.66% (active).
Regarding `CC1=CC(=O)C2=C(C)CC(OC(=O)CCc3ccccc3)[C@@H]3[C@H](OC(=O)[C@@H]3C)[C@@H]12` (stereo not given in full), the growth was 79.4%.
Consider `N#Cc1ccc(OC(=O)Nc2c(Cl)cc(Cl)cc2Cl)cc1`, for which the growth was 97%.
For `Cc1ccc(-c2c(Br)c(OC(=O)CO[C@@H]3C[C@H](C)CC[C@H]3C(C)C)c(-c3ccc(C)cc3C)c(Br)c2OC(=O)CO[C@H]2C[C@@H](C)CC[C@@H]2C(C)C)c(C)c1`, the growth is 34.5%.
Consider `CN1CCC2(CC1)NC(=O)c1c(c3ccc(Cl)c(Cl)c3n1C)C2C#N` (stereo not given), for which the growth is 9.36% (active).
